# TDP1 cell CPT = growth inhibition of DT40 Tdp1-/-;hTDP1 cells with camptothecin (screen for TDP1 inhibitors). chicken DT40 Tdp1-/-;hTDP1 cells + 20 nM CPT, ATP luminescence, 48 h. Potency, µM (top dose mostly 46.2 µM), for inactives: at the top dose activity change, negative = growth inhibition, hits mostly inhibitors. 12% of 420,000 active. AID 686979; further: potency means the concentration at half of the fitted maximal effect; nearly all actives have a fitted effect of over 55% in size
#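 Chicken DT40 Tdp1-/- cells complemented with human TDP1, 400 cells/well, exposed to compounds plus 20 nM camptothecin for at least 48 h at 37 C; viability read as ATP content by CellTiter-Glo luminescence.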
# ALOX12 inh = inhibitors of human 12S-lipoxygenase ALOX12; AID 1671190; 1.1% of 580,000 active; Potency, µM (titrated, usually from 108 µM), without a hit: top-dose activity change, negative = inhibition, most hits filed as inhibitors; purified 12hLO, xylenol orange hydroperoxide absorbance; further: potency means the concentration at half of the fitted maximal effect
# Target sequence (P18054 whole entry, looked up): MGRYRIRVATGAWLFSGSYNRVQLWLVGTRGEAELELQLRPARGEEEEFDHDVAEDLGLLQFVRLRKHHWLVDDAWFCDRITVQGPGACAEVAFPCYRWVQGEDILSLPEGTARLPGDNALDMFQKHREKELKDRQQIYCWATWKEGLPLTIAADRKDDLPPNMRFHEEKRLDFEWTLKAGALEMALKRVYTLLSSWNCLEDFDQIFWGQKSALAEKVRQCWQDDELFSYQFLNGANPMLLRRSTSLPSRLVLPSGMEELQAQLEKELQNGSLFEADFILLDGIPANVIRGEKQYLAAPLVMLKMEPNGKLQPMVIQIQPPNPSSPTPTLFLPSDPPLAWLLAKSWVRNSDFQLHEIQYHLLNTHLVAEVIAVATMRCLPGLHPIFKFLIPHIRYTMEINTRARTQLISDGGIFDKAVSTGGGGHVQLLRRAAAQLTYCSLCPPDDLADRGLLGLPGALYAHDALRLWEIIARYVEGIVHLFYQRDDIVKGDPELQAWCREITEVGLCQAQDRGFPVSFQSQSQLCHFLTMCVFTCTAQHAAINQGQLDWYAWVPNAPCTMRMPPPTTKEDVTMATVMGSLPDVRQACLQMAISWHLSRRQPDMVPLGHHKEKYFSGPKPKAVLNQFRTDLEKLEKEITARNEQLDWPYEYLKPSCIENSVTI
#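 Purified human 12hLO (150 nM final) in 25 mM Hepes, 0.01% Triton X-100, pH 7.0 was preincubated 15 min at room temperature with compound. Then 40 uM arachidonic acid was added, 30 min. Hydroperoxide was read by Fe-XO absorbance ratio 573/405 nm.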
# HT1080 IDH1KD tx = HT-1080 IDH1 knockdown cell toxicity (counter line). HT-1080 IDH1 knockdown viability, ATP luminescence, 48 h. Potency, µM (titrated, usually from 46.1 µM), for inactives: at the highest dose activity, negative = toxicity, usual class: cytotoxic. 2% of 360,000 active. AID 686971;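 further: potency means the concentration at half of the fitted maximal effect; 0% = DMSO wells and -100% = cell-free medium wells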
#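 Knockdown cells (IDH1KD HT-1080) received compounds 2 h after plating at 750 cells/well and were kept 48 h at 37 °C in 5% FBS RPMI. A CellTiter-Glo luminescence read gave % activity for curve fitting.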
# DT40 TDP1 no CPT = qHTS for Inhibitors of human tyrosyl-DNA phosphodiesterase 1 (TDP1): qHTS in cells in absence of CPT. 15% of 420,000 active. Potency, µM (doses to about 46.2 µM), inactives show at the top dose activity change, negative = growth inhibition, actives largely listed as inhibitors. DT40 Tdp1-/- hTDP1 cells, no CPT, ATP luminescence, 48 h; further: potency means the concentration at half of the fitted maximal effect; nearly all actives have a fitted effect of over 55% in size
#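 Luminescent ATP content (CellTiter-Glo) served as the growth readout. Knockout chicken DT40 cells expressing human TDP1 were exposed to compounds without camptothecin for a minimum 48 hr at 37 °C.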
# HT1080-NT tox = kills 2HG-producing HT-1080-NT fibrosarcoma cells | Potency, µM (highest dose often 46.1 µM), for the others: at the highest dose activity, negative = less viability, actives largely listed as cytotoxic | HT-1080-NT fibrosarcoma viability, CellTiter-Glo ATP luminescence, 48 h | 1.6% of 360,000 active | AID 686970;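 further: NT is the 2HG producing partner of a matched IDH1 knockdown line; potency means the concentration at half of the fitted maximal effect; 0% = DMSO-treated cells and -100% = media-only wells without cells; nearly all actives have a fitted effect of over 55% in size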
#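 Viability of the 2HG-overproducing fibrosarcoma line after 48 hours of compound exposure at 37 degrees C was determined by luminescence with CellTiter-Glo, and concentration-effect curves were then fitted and categorized.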
# IL1B secr inh = inflammasome signaling inhibition, IL-1 beta readout; THP-1 LPS/ATP IL-1B secretion, AlphaLISA, 16 h; stronger effect = lower value; activity change, % at 57.5 µM; 4.7% of 360,000 active; AID 743279; in the data active means activity change below about -50%; inconclusive means mostly about -30% to -49%
#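 THP-1 cells pretreated 1 hr with compounds (up to 57.5 uM final), then stimulated with LPS (250 ng/mL final) plus ATP (1.25 mM final); secreted IL-1B measured by AlphaLISA after 16 hr, decreased signal indicating inhibition.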
# Active calls of the source: *; u = inconclusive; x = not tested or not shown; [ ] = remark or other dose. This excerpt belongs to a sample that is enriched for hits. Unless noted, the call rests on the fitted dose curve; in most records, active means well fitted curve in the direction sought with a large enough effect; inconclusive means small, poorly fitted or top-dose-only effect, or another doubt; inactive means no such curve, though single readings can be large; an effect the other way counts as inactive or inconclusive. Unless noted, on the % scale 0 is the no-effect control and ±100 the full control effect.
SMILES,TDP1 cell CPT,ALOX12 inh,HT1080 IDH1KD tx,DT40 TDP1 no CPT,HT1080-NT tox,IL1B secr inh
CC(=O)Nc1cccc(-c2cc(NC=O)c3ncc(-c4cccc(C(C)=O)c4)n3c2)c1,u,-1.8%,u,20.6µM*,u,192.3
O=C(CCc1ccccc1)Nc1ccc2c(c1)CCC2,x,-43.0%,x,x,x,x
O=C(/C=C/c1ccc(Cl)cc1)N1CCN(c2ccc([N+](=O)[O-])c(N3CCOCC3)c2)CC1,u,-2.7%,5.3%,u,8.6%,2.2
Cc1nn2c(=O)cc(COC(=O)c3ccccc3NC(=O)C(C)Oc3ccccc3)nc2s1 (stereo not drawn),u,-5.7%,x,-19.7%,x,x
CCOC(=O)N1CCN(CC(O)COc2ccccc2C(C)(C)C)CC1 (stereo not drawn),u,u,-3.7%,18.4µM*,-3.6%,1.3
Cn1c(=O)n(C)c2cc([N+](=O)[O-])c(N3CCN(C(=O)c4cccc(Cl)c4)CC3)cc21,u,-0.3%,-12.7%,18.4µM*,0.4%,-5.8
Cc1cccc(C)c1OCC(=O)N(Cc1ccc(N(C)C)cc1)C1CCS(=O)(=O)C1 (stereo not drawn),-29.0%,306.0%,-8.3%,-25.2%,2.4%,0.0
COc1cc(CN2C[C@@H]3C(=O)N(CCCN4CCCC4=O)C(=O)[C@@H]3C2)cc(OC)c1OC,x,12.0%,x,x,x,x
Cc1ccc(S(=O)(=O)c2cnc3cc4c(cc3c2N2CCOCC2)OCCO4)cc1,x,-38.4%,x,x,x,x
CCCCCC[n+]1ccccc1/C=C/c1ccc(N(C)C)cc1,0.058µM*,u,1.16µM*,0.0517µM*,7.31µM*,u
COc1ccc(C(=O)OCC(=O)Nc2ccccc2)cc1[N+](=O)[O-],-4.1%,-3.9%,-0.5%,-1.3%,5.9%,7.3
CCCc1ccc(Oc2cc(N3CCOCC3)nc(-c3ccccc3)n2)cc1,29.1µM*,-27.8%,-12.4%,u,-6.6%,12.5
CCN(c1ccccc1)S(=O)(=O)c1cc(C(=O)OC(C)C(=O)Nc2ccc3c(c2)OCCO3)ccc1C (stereo not drawn),u,u,-24.7%,16.4µM*,-12.9%,16.4
CC(=O)C1=C(O)C(=Cc2ccccc2)OC1=O,1.8%,14.1µM*,-6.5%,u,-12.8%,-12.3
O=C(NCCc1ccc(F)cc1)C1CCN(c2ccc3nnc(C(F)(F)F)n3n2)CC1,x,3.1%,x,x,x,x
C=CC[C@@H](Cc1ccc(F)cc1)C(=O)OC[C@@H]1CCCN1C(=O)[C@H](CC=C)CC(=O)NCCO,u,-12.9%,1.7%,u,24.0%,5.5
CC(=O)SC[C@@H](Cc1ccccc1)C(=O)NCC(=O)OCc1ccccc1,-6.9%[21.1 µM],-8.5%[22.9 µM],x,-24.7%[21.1 µM],x,x
CC1CCC(NC(=O)CCCNC(=O)C(C)(C)C)CC1 (stereo not drawn),x,0.3%,x,x,x,x
CCn1cc(Br)c(C(=O)Nc2ccc(F)cc2F)n1,-0.2%,-1.4%,19.0%,-9.3%,14.4%,-10.9
CCCCN(C)CCNC(=O)c1cc2c(=O)n(C)c3ccccc3c2n1C,u,-5.2%,x,23.1µM*,x,x
Cc1ccc(C=Nc2ccc(Nc3ccccc3)cc2)s1,x,39.8µM*,x,x,x,x
OCCNCc1cc(Br)ccc1OCc1ccc(Cl)cc1,20.6µM*,-6.5%,1.7%,29.1µM*,-0.9%,u
CCC(C)NC(=O)c1cc(-c2ccccc2)nc2ccccc12 (stereo not drawn),x,30.1%,x,x,x,x
C#CCCN([C@@H](CC(C)C)C(=O)OC)S(=O)(=O)c1ccccc1Br,x,-0.4%,x,x,x,x
N#CC(C#N)=NNc1ccc2cn[nH]c2c1,4.11µM*,u,20.6µM*,4.61µM*,20.6µM*,-86.5*
CC[n+]1ccccc1/C=C/c1ccc(N(C)C)cc1,1.03µM*,u,18.4µM*,0.461µM*,u,-57.2*
COc1cc2c(C(=O)N3CCN(C)CC3)c(C)oc2cc1Br,-0.2%,-8.1%,0.8%,-13.1%,7.5%,14.2
COc1ccc(-c2sc(NC(=O)c3ccc(C)cc3)nc2-c2ccc([N+](=O)[O-])cc2)cc1,23.1µM*,u,-2.9%,u,-0.4%,-8.6

# Bioassay records: PubChem BioAssay, National Center for Advancing Translational Sciences (NCATS)
